Measured values from PubChem BioAssay (NCI).
This is part of a sample that, as a whole, favours compounds with a hit. Of some 79,000 tested, about 15% had one in any assay. Active and inactive are the calls of the source. Rule as the data show it: active = growth inhibition above about 70%; inactive = the rest.

Experiments:
[1] = NCI Yeast Anticancer Drug Screen. Data for the rad50 strain (AID 155);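 also: 0% = growth of vehicle-only cultures of the same strain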; conditions: S. cerevisiae rad50 strain growth inhibition, active compounds read high
Outline: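 Yeast carrying a defined DNA repair defect were exposed to test compounds, and growth was compared with vehicle-treated controls to give percent inhibition.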

[2] = NCI Yeast Anticancer Drug Screen. Data for the mec2-1 strain (AID 157); conditions: S. cerevisiae mec2-1 strain, active compounds read high
Outline: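 Cells of the genetically defined mec2-1 yeast strain are incubated with test compound. Inhibition of growth is calculated against vehicle-treated controls.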

[3] = NCI Yeast Anticancer Drug Screen. Data for the sgs1 mgt1 strain (AID 161);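 also: 0% = growth of cultures given vehicle only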; conditions: S. cerevisiae sgs1 mgt1 strain, active compounds read high
Outline: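 Inhibition of yeast growth, normalised to vehicle-treated controls, is reported for a strain bearing genetic alterations in DNA damage repair.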

[4] = NCI Yeast Anticancer Drug Screen. Data for the cln2 rad14 strain (AID 165);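 also: 0% = growth equal to vehicle treated cultures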; conditions: S. cerevisiae cln2 rad14 strain, active compounds read high
Outline: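 The screen exposed genetically defined yeast (cln2 rad14) to test compounds and scored growth inhibition relative to vehicle-treated controls.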

[5] = NCI Yeast Anticancer Drug Screen. Data for the bub3 strain (AID 167); conditions: S. cerevisiae bub3 mutant strain, active compounds read high
Outline: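 Compounds were applied to a genetically altered yeast strain carrying a cell-cycle control defect. Growth inhibition was scored against vehicle-treated controls.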

[6] = NCI Yeast Anticancer Drug Screen. Data for the mlh1 rad18 strain (AID 175); conditions: S. cerevisiae mlh1 rad18 strain growth inhibition, active compounds read high
Outline: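 Compound-treated yeast growth, normalised to vehicle controls. Strain bears defined DNA repair mutations.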

[7] = at 5.0 µM (retest, dose inferred, filed as 0.5)
[8] = at 50.0 µM (retest, dose inferred, filed as 5.0)

Measured: growth inhibition

FC(F)(F)c1nc(SCc2ccc(Cl)cc2)n[nH]1
inactive: [1]; [7] 3% | [1]; [8] 20% | [1]; at 50.0 µM 2.45% | [2]; [7] 0% | [2]; [8] 1% | [2]; at 50.0 µM -13.8% | [3]; [7] -7% | [3]; [8] 15% | [3]; at 50.0 µM -22.4% | [4]; [7] -10% | [4]; [8] -17% | [4]; at 50.0 µM 38.6% | [5]; [7] -9% | [5]; [8] 0% | [5]; at 50.0 µM -33.4% | [6]; [7] -3% | [6]; [8] 13% | [6]; at 50.0 µM -17.8%

CCCCC1(CC)COC(c2ccccc2OC)OC1 (configuration not stated)
inactive: [1]; [7] -6% | [1]; at 50.0 µM -28.4% | [2]; [7] -5% | [2]; at 50.0 µM 2.45% | [3]; [7] -1% | [3]; at 50.0 µM 5.5% | [4]; [7] -9% | [4]; [8] 65% | [4]; at 50.0 µM -9.85% | [5]; [7] 31% | [6]; [7] -2% | [6]; at 50.0 µM -17.2%
active: [1]; [8] 88% | [2]; [8] 88% | [3]; [8] 81% | [5]; [8] 92% | [5]; at 50.0 µM 76.5% | [6]; [8] 87%

CC(C)COP(=O)(OCC(C)C)C(NS(=O)(=O)c1ccccc1)(C(F)(F)F)C(F)(F)F
active: [2]; at 50.0 µM 82.7% | [6]; at 50.0 µM 90.2%
inactive: [1]; [7] 4% | [1]; [8] 11% | [1]; at 50.0 µM 63.5% | [2]; [7] -12% | [2]; [8] -2% | [3]; [7] 7% | [3]; [8] -5% | [3]; at 50.0 µM -2.35% | [4]; [7] 27% | [4]; [8] 42% | [4]; at 50.0 µM 6.85% | [5]; [7] -6% | [5]; [8] 8% | [5]; at 50.0 µM -3.8% | [6]; [7] 0% | [6]; [8] 3%

COc1ccccc1NC(=O)O/N=C(/Cl)C(C)C
active: [1]; [8] 70% | [2]; [8] 70% | [3]; [8] 71% | [5]; [8] 95% | [5]; at 50.0 µM 80.5%
inactive: [1]; [7] 1% | [1]; at 50.0 µM -4.65% | [2]; [7] 3% | [2]; at 50.0 µM 52% | [3]; [7] -32% | [3]; at 50.0 µM 37.6% | [4]; [7] 40% | [4]; [8] 28% | [4]; at 50.0 µM 31.9% | [5]; [7] -26% | [6]; [7] -24% | [6]; [8] 41% | [6]; at 50.0 µM 41.1%

Cc1cccc2c(=O)c3ccccc3oc12
inactive: [1]; [7] 5% | [1]; [8] 42% | [1]; at 50.0 µM 47.5% | [2]; [7] 2% | [2]; [8] 11% | [2]; at 50.0 µM 17.2% | [3]; [7] -1% | [3]; [8] 18% | [3]; at 50.0 µM 15.4% | [4]; [7] 12% | [4]; [8] -1% | [4]; at 50.0 µM -63.5% | [5]; [7] 9% | [5]; [8] 19% | [5]; at 50.0 µM 14.5% | [6]; [7] 9% | [6]; [8] 11% | [6]; at 50.0 µM 3.5%

COc1ccc(Cl)c(-c2cc(OC)c(N=N/C(=N/Nc3ccc([N+](=O)[O-])cc3)c3ccc([N+](=O)[O-])cc3)cc2Cl)c1
inactive: [1]; [8] 19% | [2]; [8] 4% | [2]; at 50.0 µM 45.5% | [3]; [7] 44% | [3]; [8] -18% | [3]; at 50.0 µM 60.2% | [4]; [8] 0% | [4]; at 50.0 µM 50.2% | [5]; [8] 5% | [5]; at 50.0 µM 44.5% | [6]; [8] 17%
active: [1]; [7] 95% | [1]; at 50.0 µM 70.9% | [2]; [7] 98% | [4]; [7] 74% | [5]; [7] 99% | [6]; [7] 98% | [6]; at 50.0 µM 76.1%

CN(C)CC/C(=N\Nc1ccc(Cl)cc1Cl)c1ccccc1
active: [1]; [7] 90% | [1]; [8] 99% | [1]; at 50.0 µM 99.5% | [2]; [7] 79% | [2]; [8] 100% | [2]; at 50.0 µM 99.5% | [3]; [7] 97% | [3]; [8] 100% | [3]; at 50.0 µM 99.5% | [4]; [7] 95% | [4]; [8] 99% | [4]; at 50.0 µM 99.2% | [5]; [7] 96% | [5]; [8] 100% | [5]; at 50.0 µM 99.5% | [6]; [7] 96% | [6]; [8] 100% | [6]; at 50.0 µM 99.2%

O=C(/C=C/c1ccccc1)c1cc2c(cc1O)OCO2
inactive: [1]; [7] -6% | [1]; [8] 17% | [1]; at 50.0 µM 29.6% | [2]; [7] -5% | [2]; [8] 3% | [2]; at 50.0 µM -3.2% | [3]; [7] -16% | [3]; [8] 9% | [3]; at 50.0 µM 22.9% | [4]; [7] 2% | [4]; [8] 31% | [4]; at 50.0 µM 13.8% | [5]; [7] 3% | [5]; [8] 37% | [5]; at 50.0 µM 18.8% | [6]; [7] -16% | [6]; [8] -1% | [6]; at 50.0 µM 31.5%

N#CC1=C(C#N)Sc2nc3cc(Cl)ccc3nc2S1
inactive: [1]; [7] 17% | [1]; at 50.0 µM 68.7% | [2]; [7] 24% | [3]; [7] 30% | [4]; [7] 25% | [4]; at 50.0 µM 20.6% | [5]; [7] 19% | [5]; at 50.0 µM 41.9% | [6]; [7] 29%
active: [1]; [8] 99% | [2]; [8] 99% | [2]; at 50.0 µM 91.1% | [3]; [8] 98% | [3]; at 50.0 µM 77.9% | [4]; [8] 99% | [5]; [8] 98% | [6]; [8] 99% | [6]; at 50.0 µM 94.8%
